Reference: PubChem BioAssay (NCATS)
Results filed as inconclusive are left out. A number with no mark means an inactive call. Active and inactive are the calls of the source. The call rests on the fitted dose curve; in most records, active means well fitted inhibition curve with a large enough effect; inconclusive means small, poorly fitted or top-dose-only effect; inactive means flat fitted curve, though single readings scatter.

Assay: P-glycoprotein substrates identified in KB-8-5-11 adenocarcinoma cell line, qHTS therapeutic library screen (AID 1346987); further: nearly all actives have a fitted effect of over 65% in size
Conditions: KB-8-5-11 (P-gp overexpressing) viability, CellTiter-Glo, 72 h; series mostly up to 44.5 µM; activity change, negative = cytotoxicity: at the top concentration
Procedure, shortened: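 Compounds are pinned in dose-response onto KB-8-5-11 cells (500 cells/well, colchicine-free medium) and left 72 h at 37 degree C. CellTiter-Glo luminescence then yields AC50 values.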
On the % scale 0 is the no-effect control and ±100 the full control effect; potency means the concentration at half of the fitted maximal effect.

Row | Structure (SMILES) | activity change, negative = cytotoxicity | Potency | outcome
1 | CNCc1cc(-c2ccccc2F)n(S(=O)(=O)c2cccnc2)c1 | -8.24% |  | 
2 | O=C(Nc1nc2cc(C(F)(F)F)cc(NC3CC3)n2n1)c1cccnc1 |  | 2.91 µM (active) | 
3 | COc1cc(NC(=O)c2cc(C3CC3)on2)c(OC)cc1Cl | -4.84% |  | 
4 | Cc1ccc(-c2cn3c4c(sc3n2)CCCC4)cc1 | -19% |  | 
5 | CN1CCC(NC(=O)c2cc(-c3c(O)cc(O)cc3Oc3ccc([N+](=O)[O-])cc3)on2)CC1 |  | 11.6 µM (active) | 
6 | CCCCCc1ccc(/C=C/C(=O)Nc2cc(Cl)ccc2C(=O)O)cc1 | -13.6% |  | 
7 | COc1cc(C(N)=O)nc(-c2ccccn2)c1O | -53.5% |  | 
8 | CN(C)CCOc1cc(NS(=O)(=O)c2c(Cl)cc(C(F)(F)F)cc2Cl)ccc1Cl | -28.9% |  | 
9 | CCOc1ccc(CCNC(=O)c2cc3sc(Cl)cc3n2C)cc1OCC | -20.2% |  | 
10 | CC(=O)c1ccc2c(c1)[C@H](NC(=O)c1ccc(F)c(Cl)c1)[C@H](O)C(C)(C)O2 | -22.6% |  | 
11 | CCn1c(=O)c(-c2ccc(-c3cncs3)cc2Cl)cc2cnc(Nc3ccc(N4CCN(C)CC4)cc3)nc21 |  | 18.4 µM (active) | 
12 | COC(C)(C)CCn1nc(Nc2c(C)cccc2C)c2cnc(Nc3ccc(OCCN4CCCC4)c(F)c3)nc21 |  | 20.6 µM (active) | 
13 | CN(C)CC1CCn2c(c(C3=C(c4cn(C)c5ccccc45)C(=O)NC3=O)c3ccccc32)C1 (stereo unspecified) |  | 16.4 µM (active) | 
14 | CC1(C(=O)Nc2ccc(F)nc2)CCCN1c1nc(Nc2cc(C3CC3)[nH]n2)c2cccn2n1 (stereo unspecified) |  | 2.31 µM (active) | 
15 | Nc1nc2c(cnn2CCCc2ccc(O)cc2)c2nc(-c3ccco3)nn12 |  |  | inactive
16 | Nc1nc(NC2CC2)cc(-c2cccc(Cl)c2Cl)n1 |  | 6.51 µM (active) | 
17 | C=C1/C(=C/C=C2\CCC[C@]3(C)[C@@H]([C@@H](C)OCCC(O)(CC)CC)CC[C@@H]23)C[C@@H](O)C[C@@H]1O | -17.5% |  | 
18 | O=C(CCCN1CCC(n2c(=S)[nH]c3ccccc32)CC1)c1ccc(F)cc1 |  | 9.2 µM (active) | 

Row | Structure (SMILES) | activity change, negative = cytotoxicity | Potency | outcome
19 | C=CC(=O)Nc1ccc2ncnc(Nc3cccc(Br)c3)c2c1 |  | 8.2 µM (active) | 
20 | CC(=O)OCC(=O)[C@@]1(O)[C@H](C)C[C@H]2[C@@H]3C[C@H](F)C4=CC(=O)C=C[C@]4(C)[C@H]3[C@@H](O)C[C@@]21C | -11.1% |  | 
21 | Cc1cc(C)c(S(=O)(=O)n2cc(C)cc2C)c(C)c1 | 6.81% |  | 
22 | C=CC(=O)N1CCC[C@@H](n2nc(-c3cccc(C(=O)Nc4ccc(C(C)C)c(C)c4)c3)c3c(N)ncnc32)C1 | -21.4% |  | 
23 | O=C(NCCCN1CCC2(CC1)OCc1ccccc12)[C@H]1CCCN1Cc1ccccc1 | -10.9% |  | 
24 | CCN(CC)c1ccc(C(=C2C=CC(=[N+](CC)CC)C=C2)c2ccccc2)cc1 |  | 4.61 µM (active) | 
25 | Nc1nc2c(ncn2C2OC3COP(=O)(O)OC3C2O)c(=O)[nH]1 (stereo unspecified) | -0.115% |  | 
26 | CC(C)NC(=O)N1CC[C@H](N=C2Nc3cc(F)ccc3N(CC(F)F)c3ccc(Cl)cc32)C1 | -19.3% [at 9.29 µM] |  | 
27 | CC1(CO)CC2C(O)C3=C(CC(C)(O)C2C1)C(=O)OC3 (stereo unspecified) | 0.305% |  | 
28 | C[C@H]1CO[C@@H]2Cn3cc(C(=O)NCc4ccc(F)cc4F)c(=O)c(O)c3C(=O)N12 | -20.1% |  | 
29 | COC(=O)c1ccc(N2CCN(C)CC2)c(NC(=O)c2cccc(OC)c2)c1 | -19.6% |  | 
30 | CC1(C)CC[C@]2(C(=O)O)CC[C@]3(C)C(=CCC4[C@@]5(C)C[C@@H](O)[C@H](O)C(CO)(CO)C5CC[C@]43C)C2[C@@H]1O (stereo partly specified) |  | 7.96 µM (active) | 
31 | COc1cc2nc(N3CCN(C(=O)COc4c(OC)cccc4C(C)C)CC3)nc(N)c2cc1OC | -22.5% |  | 
32 | C=C1CCC[C@]2(C)CC/C(=C(/CO)C(=O)OC)C[C@@H]12 | -1.04% |  | 
33 | COc1ccc(CNCc2cccc3ccccc23)cc1 | -15.9% |  | 
34 | O=S(=O)(NCc1cccc2ccccc12)c1cc(Cl)c(Oc2cccc(N3CCNCC3)c2)s1 |  | 16.4 µM (active) | 
35 | C=C1CO[C@@]2(O[C@H]3CC4C5CC=C6C[C@@H](O)C[C@@H](O[C@@H]7OC[C@H](O)[C@H](O[C@@H]8OC[C@@H](O)[C@H](O)[C@H]8O)[C@H]7O[C@@H]7O[C@@H](C)[C@H](OC(C)=O)[C@@H](OC(C)=O)[C@H]7OC(C)=O)[C@]6(C)C5CC[C@]4(C)[C@@H]3[C@@H]2C)[C@@H](O)[C@H]1OC1OC(C)C(O)C(O)C1O (stereo partly specified) |  |  | inactive [at 9.29 µM]
36 | CCC(CC)Nc1nc(C)c(-c2ccc(OC(F)(F)F)cc2OC)nc1OC | -0.463% |  | 
